Assay results: PubChem BioAssay AID504861 (Broad Institute, 2011)
Hit rate of the full screen: of about 1,200 compounds, about 290 (24%) were called active. Roughly 3% stayed inconclusive and do not appear here.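 The calls were made as follows: active = compounds lowering cell viability signal with fitted half-maximal concentration at most ten times their highest tested concentration; inconclusive = flat fit with 30 to 70% signal loss, or poor fit; inactive = the rest.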 A selection follows. A call without a number means that no potency is given here. Potency and affinity values are given separately.

Assay: HEK293T cell viability reduction, dose response, cytotoxicity control for LMP1 NF-kB inhibitor project, CellTiter-Glo luminescence, cherry-picks (AID 504861)
Conditions: CellTiter-Glo ATP luminescence, 48 h; series mostly up to 26 µM

Row | Structure (SMILES) | outcome
1 | CC(C)Oc1ccc(C(=O)Nc2nnc(SCC(=O)N3CCOCC3)s2)cc1 | inactive
2 | CCOc1ccc(N/C=C/C(=O)c2ccccc2)cc1 | inactive
3 | Clc1cccc(CN2CCCCCC2)c1 | inactive
4 | CC(=O)c1ccc(N2CCN(c3ccnc4cc(Cl)ccc34)CC2)cc1 | inactive
5 | c1ccc(C2c3[nH]c4ccccc4c3CCN2Cc2cccn2-c2ccccn2)nc1 (centres undefined) | inactive
6 | Cn1c(=O)c2ncn(CC(=O)O)c2n(C)c1=O | inactive
7 | Cc1cc(C)c(S(=O)(=O)Nc2nnc(CC(C)C)s2)c(C)c1 | inactive
8 | CCn1c(=O)c2c(cnn2C)c2ccccc21 | inactive
9 | COc1cc(Cl)cc(C(c2c(C(=O)O)[nH]c3ccccc23)c2c(C(=O)O)[nH]c3ccccc23)c1O | inactive
10 | O=C1CC(c2ccccc2)Oc2ccccc21 (centres undefined) | inactive
11 | CCOC(=O)c1c(NC(=O)C2C3CCC(O3)C2C(=O)O)sc(C)c1-c1ccc(F)cc1 (centres undefined) | inactive
12 | Cc1nc2sc(C(N)=O)c(N)c2c2c1CCCC2 | inactive
13 | O=C(NC(Cc1c[nH]c2ccccc12)C(=O)Nc1ccc(F)c([N+](=O)[O-])c1)c1cccs1 (centres undefined) | inactive
14 | COCC(=O)N1CCC(Oc2ccc(C(=O)N3C[C@H]4CC[C@H]3C4)cc2)CC1 | inactive
15 | CC1=C(C(=O)OCc2ccc3c(c2)OCO3)C(c2ccc(Cl)cc2)NC(=O)N1 (centres undefined) | inactive
16 | COc1ccc(N2Cc3cccc(C(=O)NC(C)CCc4ccco4)c3C2=O)cc1 (centres undefined) | inactive
17 | COc1ccc(CCNC(=O)CSC(=O)c2ccccc2)cc1OC | inactive
18 | CCCN(CC1CC1)c1nc(C)nc(Nc2c(Cl)cc(Cl)cc2Cl)c1Cl | inactive
19 | CC(C)Nc1nnc(SCC(=O)c2c(N)n(Cc3ccccc3)c(=O)n(C)c2=O)s1 | inactive
20 | COc1cccc(C(=O)OCn2nnc3ccccc3c2=O)c1OC | inactive
21 | COc1ccc(C(=O)Nc2ccc(N3CCN(C(=O)c4ccccc4C)CC3)cc2)cc1 | inactive
22 | COc1ccc2sc3c(=O)[nH]c4ccccc4c3c2c1 | inactive

Row | Structure (SMILES) | outcome
23 | CCOc1ccccc1C(=O)N[C@H](C(=O)OCc1cc([N+](=O)[O-])cc2c1OCOC2)C(C)C | inactive
24 | Cc1ccc(S(=O)(=O)N2CCCCC2)cc1NC(=O)CNc1ccccc1N1CCCC1=O | inactive
25 | O=C(c1ccc(Cl)cc1)N1CCN(CCOc2ccccc2)CC1 | inactive
26 | Cn1c(CC(=O)Nc2ccc(F)cc2)nnc1SCC(=O)Nc1nncs1 | inactive
27 | Cc1cccc(/C=N/NC(=O)CNc2cccc3ccccc23)n1 | inactive
28 | O=C(O)c1ccc(C=NNC(=O)c2cccc3ccccc23)cc1 | inactive
29 | O=C(/C=C/Nc1cccc(C(F)(F)F)c1)C(F)(F)F | inactive
30 | O=C(CN1C(=O)c2ccccc2S1(=O)=O)c1ccccc1F | inactive
31 | COc1ccc(NC(=O)N(CCN2CCCC2)Cc2cc3cc(OC)c(OC)cc3[nH]c2=O)cc1 | inactive
32 | CC(C)CC1C(=O)N(Cc2cn(CC3CCCCC3)nn2)CCS(=O)(=O)N1Cc1ccc(-c2ccc(F)nc2)cc1 (centres undefined) | inactive
33 | Cc1ccc(C(=O)Nc2ccc3ncccc3c2)cc1 | inactive
34 | O=C(Nc1ccccn1)NC1CCCCC1 | inactive
35 | CCC(C)N1C(=O)CCC1C(=O)N1CCN(c2ccc(F)cc2)CC1 (centres undefined) | inactive
36 | c1cncc(CNc2ncnc3ccc(-c4ccoc4)cc23)c1 | inactive
37 | O=c1cc(-c2ccccc2)[nH]c2ccc(F)cc12 | inactive
38 | CCOc1ccc(OCc2cccc(C(=O)N3CCCC3)c2)cc1 | inactive
39 | COc1ccc(-c2ccc3c(c2)S(=O)(=O)c2cccc(C(=O)NCc4cc(C)oc4C(F)(F)F)c2C3=O)cc1OC | inactive
40 | COCCCNC(=O)CN1C(=O)COc2ccc(S(=O)(=O)N3CCOCC3)cc21 | inactive
41 | CN1CCc2cccc3c2C1Cc1ccc(O)c(O)c1-3 (centres undefined) | inactive
42 | CSc1ccccc1NC(=O)CN1CCCCC1C (centres undefined) | inactive
43 | COc1ccc2cc(-c3cc(C(=O)OCC(=O)Nc4c(C)n(C)n(-c5ccccc5)c4=O)c4ccccc4n3)ccc2c1 | inactive
44 | CCc1ccc(/C=C/C(=O)C2C(=O)c3ccccc3C2=O)cc1 | inactive

Row | Structure (SMILES) | outcome
45 | N#CCCn1cc(C(=O)Nc2ccccn2)c(-c2ccccc2)n1 | inactive
46 | CC1=NN(C(N)=S)C(=O)C1N=Nc1cccc(C(=O)O)c1 (centres undefined) | inactive
47 | C[C@@]12C(=O)N(Cc3ccccc3)CC(=O)N1[C@H](/C=C/c1ccccc1)[C@@H]1C(=O)N(c3ccccc3)C(=O)[C@@H]12 | inactive
48 | COc1cc(OC)cc(C(=O)N[C@H](C(=O)OCC(=O)c2ccc(C)c([N+](=O)[O-])c2)C(C)C)c1 | inactive
49 | Clc1ccc(-n2ncc3c(N4CCCC4)ncnc32)cc1 | inactive
50 | COc1cc(CC(=O)N(c2ccccc2)c2nc(C)cs2)cc(OC)c1OC | inactive
51 | Cc1nc2sc(-c3ccccc3)cc2c(=O)n1N | inactive
52 | COCCN1CSC(=S)N(Cc2ccco2)C1 | inactive
53 | O=C(Nc1ccc(Cl)cc1)Nc1nnc(CSCc2ccc(Cl)cc2)s1 | inactive
54 | COc1cccc(/C=N\NC(=O)c2ccc(C)nc2)c1 | inactive
55 | COc1cc(NCCCCCCN)c2ncccc2c1OC | inactive
56 | O=C(C=C1SCCS1)/C=C/c1ccco1 | inactive
57 | COc1cccc(C(=O)CC(=O)C(=O)Nc2ccc(C)cc2Cl)c1 | inactive
58 | CCSC1=C(C#N)C(c2ccc(C)o2)CC(=O)N1 (centres undefined) | inactive
59 | Cc1cc(=O)[nH]c(N/N=C/c2ccc(C)o2)n1 | inactive
60 | CCOc1ccc(/C=N/Nc2cc(N3CCOCC3)ncn2)c(O)c1 | inactive
61 | Cc1cc(N=Cc2c(O)ccc3cc(Br)ccc23)no1 | inactive
62 | CCCC(=O)NCCCc1nc2ccccc2[nH]1 | inactive
63 | COc1ccc(NC(=O)c2cc3ccccc3oc2=O)cc1 | inactive
64 | O=C1c2ccccc2C(Nc2cccnc2)N1Cc1ccccc1 (centres undefined) | inactive
65 | C[C@H](CO)N1C[C@H](C)[C@@H](CN(C)C(=O)NC2CCCCC2)Oc2c(NS(=O)(=O)c3cn(C)cn3)cccc2C1=O | inactive
66 | COc1ccc(C(c2sc3nc(C)nn3c2O)N2CCC(C(N)=O)CC2)cc1OC (centres undefined) | inactive

Row | Structure (SMILES) | outcome
67 | CCCN(CCC)c1ncnc2nc[nH]c12 | inactive
68 | Cc1ccc(-n2nc(C(=O)NCc3ccc(C)o3)c3c4ccccc4n(C)c3c2=O)cc1 | inactive
69 | Cc1ccc(-c2nnn(CC(=O)N(Cc3ccco3)C(C(=O)NC(C)(C)C)c3ccncc3)n2)o1 (centres undefined) | inactive
70 | CCC(C)n1ncn(-c2ccc(N3CCN(c4ccc(OCC5COC(Cn6cncn6)(c6ccc(Cl)cc6Cl)O5)cc4)CC3)cc2)c1=O (centres undefined) | inactive
71 | CC(=C/c1ccccc1)/C=N/n1c(-c2ccncc2)n[nH]c1=S | inactive
72 | CCCc1c(C(=O)N/N=C(\C)c2ccccn2)nnn1-c1nonc1N | inactive
73 | N/C(=N\OC(=O)c1cccc(Br)c1)c1ccccn1 | inactive
74 | Cc1ccnc(NC(=O)c2cccc(NC(=O)c3ccc(Cl)c(Cl)c3)c2)c1 | inactive
75 | O=C(O)c1ccc(C=NN=C2c3ccccc3-c3ccccc32)cc1 | inactive
76 | Cc1ccc(CCNC(=O)CCc2nc3ccccc3[nH]2)cc1 | inactive
77 | CCn1c2ccccc2c2cc(/C=N/n3c(-c4cc(C)[nH]n4)n[nH]c3=S)ccc21 | inactive
78 | O=C(O)c1cn2c3c(ccc(Cl)c3c1=O)OCC2 | inactive
79 | S=c1[nH]nc(C2CCCCC2)n1/N=C/c1ccncc1 | inactive
80 | CCN(CC)S(=O)(=O)c1ccc(N=NC2=C(O)CCCC2=O)cc1 | inactive
81 | CCN(CC)S(=O)(=O)c1ccc(N/N=C/c2ccc(O)cc2O)nc1 | inactive
82 | COC(=O)C1=NNC(C(=O)OC)C1c1ccccc1 (centres undefined) | inactive
83 | COCCCNCC1C(Oc2ccc(Cl)cc2)C(=O)N1c1ccccc1C (centres undefined) | inactive
84 | COc1ccc(C(=O)Nc2cc(C)c(NC(=O)c3ccccc3OC)cn2)cc1 | inactive
85 | COc1ccccc1-n1cc([C@@H]2C[C@H]3CN(c4ccccc4)C(=O)[C@]34CCCN24)cn1 | inactive
86 | COc1ccc2cc(C(N)=O)/c(=N\NC(=O)c3ccccc3)oc2c1 | inactive
87 | CCOC(=O)CNC(=O)CSc1nnc(NC(=O)c2ccc(C)cc2)s1 | inactive
88 | Nc1cc(=O)[nH]c(SCCSc2cc(Cl)ccc2Cl)n1 | inactive

Row | Structure (SMILES) | outcome
89 | O=C(Nc1ccc(N2CCOCC2)cc1)c1cn2ccccc2n1 | inactive
90 | COc1cc(/C=C(\C#N)c2ccccn2)ccc1OCc1ccccc1Cl | inactive
91 | CN(C)CCN(Cc1ccc(Cl)cc1)c1ccccn1 | inactive
92 | CCn1c2ccccc2c2cc(/C=N/n3c(C)nnc3C)ccc21 | inactive
93 | Cn1cccc1C(=O)OCC(=O)Nc1ccc2c(c1)OCO2 | inactive
94 | Cc1ccc2oc(C(=O)Nc3ccc(S(=O)(=O)Nc4onc(C)c4C)cc3)c(C)c2c1 | inactive
95 | O=C(CN1C(=O)c2ccccc2S1(=O)=O)c1ccc(F)c(F)c1 | inactive
96 | CC(=O)c1sc(NC(=O)C2COc3ccccc3O2)nc1C (centres undefined) | inactive
97 | Cc1ccccc1NC(=O)CN1C(=O)S/C(=C\c2cccn2-c2cccc(C(=O)O)c2)C1=O | inactive
98 | O=C(O)/C=C/c1ccc2ccccc2n1 | inactive
99 | CCOC(=O)Nc1ccc2c(c1)N(C(=O)CN(C)C)c1ccccc1CC2 | inactive
100 | CCOCCCNC(=O)CN1C(=O)/C(=C\c2ccc(C)cc2)Sc2ccccc21 | inactive
101 | CCN(c1ccccc1)S(=O)(=O)c1ccc(Cl)c(NC(=O)Nc2ccc(Cl)cc2C#N)c1 | inactive
102 | COc1ccc(-c2csc3ncnc(NCCO)c23)cc1 | inactive
103 | COC(=O)c1cc2n(n1)CCN(Cc1ccccc1Cl)C2=O | inactive
104 | CC1CN(c2cc(=O)n(-c3ccccc3)c(=O)[nH]2)CC(C)O1 (centres undefined) | inactive
105 | CCc1cc2c(Sc3nc4ccccc4s3)ncnc2s1 | inactive
106 | Cc1nn(-c2ccccc2)c(Cl)c1C(=O)N1CCN(c2ncnc3c2cnn3-c2ccccc2)CC1 | inactive
107 | CC1(C)Cc2c(ccc3ccccc23)/C(=C/C(=O)N2CCCCC2)N1 | inactive
108 | COc1ccc2cc(-c3cc(C(=O)O)c4ccccc4n3)ccc2c1 | inactive
109 | COc1ccc(NC(=O)NCCN2CCc3ccccc3C2)cc1 | inactive
